Rows were chosen to be rich in hits. Some 1.6% of all compounds tested hit in one or more screens of this group.
PfHsp40 rescue – restores yeast growth despite PfHsp40 toxicity. S. cerevisiae expressing PfHsp40, growth rescue, ATP luminescence. growth rescue, % at 12.5 µM. 0.68% of 340,000 active. AID 504582; in the data active = growth rescue above about 28%, passing the limit was not always enough; inconclusive = no clear call, values can overlap the other calls;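 note: yeast W303a lacking pdr1 and pdr3 grown in galactose medium; growth measured after three days at 30 °C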
RN4220 kill – kills Staphylococcus aureus RN4220 | S. aureus RN4220 growth, OD600, 16 h | inhibition, % (no concentration beside the values) | 0.33% of 330,000 active | AID 1259311; in the data active = inhibition above about 85%;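 note: plate controls were untreated cells for no effect and reference antibiotic for full effect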
BJeLR viability – kills HRASV12-expressing BJeLR cells. 0.17% of 300,000 active. AID 1554. BJeLR (HRASV12) viability, CellTiter-Glo ATP luminescence, 48 h. inhibition, % (test concentration not listed); in the data active = inhibition above about 50%; inconclusive = no clear call, values can overlap the other calls
ugtP null kill – growth inhibition of S. aureus ugtP deletion strain; S. aureus RN4220 ugtP deletion, OD600 growth, 16 h; growth inhibition, % (no concentration beside the values); 0.54% of 330,000 active; in the data active = growth inhibition above about 68%;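 note: plate controls were untreated wells for no effect and antibiotic for full effect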
CCHF vOTU inh – blocks the CCHF virus ovarian tumor domain protease; 0.55% of 370,000 active; CCHFV vOTU protease, Pep-AMC fluorescence; inhibition, % at 11.5 µM; in the data active = inhibition above about 30%; note: 0% = vehicle wells with enzyme and 100% = no enzyme wells
Active calls of the source: *; ? = inconclusive; . = not tested or not shown.

SMILES	PfHsp40 rescue	RN4220 kill	BJeLR viability	ugtP null kill	CCHF vOTU inh
COc1ccc(C=NNC(=O)C(=O)Nc2ccccn2)cc1OC	.	0	.	6	.
Cc1ccc(NC(=O)CCC(=O)NN=Cc2ccccc2O)cc1	.	-2	.	-2	.
CCC(C)(C)c1ccc(Oc2cccc(C(=O)O)c2)cc1	0	15	-3	-12	24
Oc1ccc(Cl)cc1/C=C/c1ccc2cccc(O)c2n1	160*	15	6	27	-6
CC1=NN(c2nc(-c3ccc(Cl)cc3)cs2)C(=O)C1	3	22	6	-5	1
Cc1cc(C)nc(-n2nc(C)c(Sc3ccc(F)cc3)c2N)n1	89*	4	1	-5	-5
COc1cc2c(cc1/C=C/[N+](=O)[O-])OCO2	242*	0	37	7	-6
CNC(=O)N(O)C1N(N=Cc2cccs2)C(=S)SC1(C)C (stereo not drawn)	.	2	.	-4	.
CC(Sc1ncnc2ccccc12)C(=O)Nc1ccc2c(c1)OCO2 (stereo not drawn)	42*	-1	-1	1	12
Nc1[nH]c(=O)ncc1-c1ccc([N+](=O)[O-])cc1	.	.	.	.	3
O=[N+]([O-])c1ccc(N2CCCC2)c2ncccc12	2	6	-4	3	-5
CCN1CCN(Cc2ccc(NC(=O)c3ccc(C)c(NC(=O)C(=O)c4c[nH]c5ccccc45)c3)cc2C(F)(F)F)CC1	-1	101*	26	100*	4
CN(C)S(=O)(=O)c1cccc(NC(=S)NNC(=O)c2cc3ccccc3cc2O)c1	219*	.	.	.	15
Cc1cc(-n2ccnc2)n2c(nc3ccccc32)c1C#N	38*	1	18	9	-4
CC(/C=C/c1ccc2c(c1)OCO2)=NNC(=O)c1ccccc1	.	4	.	6	.
C(=NNC1=NCCN1)c1ccncc1	.	2	.	11	.
C=CCN(c1ccccc1)S(=O)(=O)c1cccc(C(=O)NNC(=O)c2ccccc2O)c1	92*	11	-4	6	7
N#Cc1c([N+](=O)[O-])cc([N+](=O)[O-])cc1S(=O)(=O)Cc1ccccc1	17	34	.	57	22
Cc1ccsc1/C=C/c1ccc2cccc(O)c2n1	446*	5	4	-11	1
O=C(O)CCS(=O)(=O)c1cc(Br)cc2c1N(C(=O)C1CC1)CC2	-1	8	1	-72	-2
COc1ccc(C=NNc2ccc(C(=O)O)cc2)c(OC)c1OC	.	4	.	6	.
O=C(CSc1nc2ccccc2[nH]1)NN=C/C=C/c1ccccc1[N+](=O)[O-]	.	98*	.	97*	.
O=C(NN=Cc1ccc([N+](=O)[O-])o1)c1ccccc1NS(=O)(=O)c1cccs1	.	100*	.	100*	.
O=[N+]([O-])c1ccccc1-c1ccc(C(=S)N2CCCCC2)o1	1	13	-6	9	10
COc1ccc(C(=O)NC(=S)Nc2ccc(N3CCCC3)cc2)cc1	-1	5	7	81	3
SMILES	PfHsp40 rescue	RN4220 kill	BJeLR viability	ugtP null kill	CCHF vOTU inh
COc1ccc(C=NNC(=O)c2cc[n+]([O-])cc2)cc1O	.	4	.	1	.
CCOC(=O)COc1ccc2ccccc2c1/C=C/[N+](=O)[O-]	-2	81	16	87*	0
CCOC(=O)c1ccc(N2C(=O)CC(N3CCCC(C)C3)C2=O)cc1 (stereo not drawn)	585*	7	-10	2	-27
CN(C)CCNC(=O)c1cc2c(s1)-c1ccc(Cl)cc1SC2	5	.	79*	.	-98
CCc1ccc[n+](-c2[nH]c(=O)sc2C=N/N=C(\[O-])c2ccncc2)c1	.	4	.	-1	.
CCOC(=O)c1ccc(N2C(=O)CC(N3CCN(Cc4ccccc4)CC3)C2=O)cc1 (stereo not drawn)	0	2	10	4	8
COc1ccc(/C=C/C(=O)OCC(=O)NC2CCS(=O)(=O)C2)cc1 (stereo not drawn)	0	5	.	10	-1
COc1cccc(-c2cc(=O)[nH][nH]2)c1	0	8	-10	-2	9
COc1cc(C=NNC(=O)c2ccncc2)ccc1OCCN1CCCCC1	.	3	.	2	.
Cc1ccc(S(=O)(=O)NN=Cc2c(C)nn(-c3ccccc3)c2C)cc1	.	2	.	-1	.
CCC(C)OC(=O)C[N+](C)(C)CCOC1CC2CCC1(C)C2(C)C (stereo not drawn)	-2	-9	12	8	11
O=[N+]([O-])c1ccc(-c2cnc(SCc3ccccc3Cl)[nH]2)cc1	149*	6	1	-10	4
Cc1cc(C(=O)NNC(=O)c2ccc(Cl)cc2)c2ccccc2n1	65*	7	.	4	-1
COc1ccccc1-c1cc(C(F)(F)F)nc(N2CCCC2)n1	-2	5	-17	86*	9
COc1cc2c(cc1NC(=O)C(C)Sc1ccc(NC(C)=O)cc1)oc1ccccc12 (stereo not drawn)	33*	-18	-5	-13	25
COc1ccc(NC(=S)NCCC(c2ccccc2)c2ccccc2)c(OC)c1	39*	-5	14	27	5
Cc1onc(-c2ccccc2)c1C(=O)Nc1nnc(C(C)C)s1	-1	10	-3	2	-5
CCOC(=O)Cc1csc(NC(=O)CC(C)(C)C)n1	-1	-6	5	0	30*
CCCCC[C@@H](C)N1C[C@H](COCc2ccccc2)Oc2cc(N3CCC[C@@H]3COC)ccc2S1(=O)=O	.	.	.	.	9
OCC12COC(c3ccccc3)N1C(c1ccccc1)OC2 (stereo not drawn)	-1	3	16	-2	1
CCOc1ccc(NC(=O)CCC(=O)NN=C2CCCc3ccccc32)cc1	.	-2	.	-8	.
COc1ccc(N=Nc2n(C)c3ccccc3[n+]2C)cc1	.	.	52*	.	.
O=C(NN=Cc1ccc(O)cc1O)c1ccccc1NS(=O)(=O)c1cccs1	70*	-7	.	13	13
C=C(C)COc1ccc(-c2[nH]ncc2-c2ccc(OC)cc2)c(O)c1	92*	-12	3	0	0
O=C(O)C[C@H](O)C[C@H](O)/C=C/c1c(C2CC2)nc2ccccc2c1-c1ccc(F)cc1	.	.	53*	.	.
SMILES	PfHsp40 rescue	RN4220 kill	BJeLR viability	ugtP null kill	CCHF vOTU inh
Cc1ccc(O)c(C(=O)CC(=O)c2cccc(F)c2)c1	?	78	2	100*	13
C#CCOCCOCCOCCNc1nc(N2CCN(C(=O)CCCCCCCCCCNC(=O)C(CCCCN)n3cc(CCO)nn3)CC2)nc(N2CCN(C(=O)CCCCCCCCCCNC(=O)C(CCCCN)n3cc(CCCC(=O)O)nn3)CC2)n1 (stereo not drawn)	.	9	.	15	.
O=C1c2ccccc2-n2c1nc1ccccc1c2=O	58*	54	-4	54	2
C=CCn1c2ccccc2c(=O)c2cc(C#Cc3ccccn3)ccc21	29*	.	.	.	-96
CCOc1ccc(-n2c(O)c(/C=N/NC(=O)C3COc4ccccc4O3)c3ccccc3c2=O)cc1 (stereo not drawn)	303*	.	-3	.	3
O=C1NC(=S)S/C1=C\c1cc(Cl)ccc1Cl	-2	100*	.	100*	23

Bioassay records (PubChem BioAssay)
